Measured values from ChEMBL document CHEMBL2218924, “A broad activity screen in support of a chemogenomic map for kinase signalling research and drug discovery” (Biochem J, 2013).

Legend:
[1] = target: T1, Ephrin type-A receptor 3 (Homo sapiens) (UniProt P29320); settings: at 10 µM
T1 sequence (whole entry): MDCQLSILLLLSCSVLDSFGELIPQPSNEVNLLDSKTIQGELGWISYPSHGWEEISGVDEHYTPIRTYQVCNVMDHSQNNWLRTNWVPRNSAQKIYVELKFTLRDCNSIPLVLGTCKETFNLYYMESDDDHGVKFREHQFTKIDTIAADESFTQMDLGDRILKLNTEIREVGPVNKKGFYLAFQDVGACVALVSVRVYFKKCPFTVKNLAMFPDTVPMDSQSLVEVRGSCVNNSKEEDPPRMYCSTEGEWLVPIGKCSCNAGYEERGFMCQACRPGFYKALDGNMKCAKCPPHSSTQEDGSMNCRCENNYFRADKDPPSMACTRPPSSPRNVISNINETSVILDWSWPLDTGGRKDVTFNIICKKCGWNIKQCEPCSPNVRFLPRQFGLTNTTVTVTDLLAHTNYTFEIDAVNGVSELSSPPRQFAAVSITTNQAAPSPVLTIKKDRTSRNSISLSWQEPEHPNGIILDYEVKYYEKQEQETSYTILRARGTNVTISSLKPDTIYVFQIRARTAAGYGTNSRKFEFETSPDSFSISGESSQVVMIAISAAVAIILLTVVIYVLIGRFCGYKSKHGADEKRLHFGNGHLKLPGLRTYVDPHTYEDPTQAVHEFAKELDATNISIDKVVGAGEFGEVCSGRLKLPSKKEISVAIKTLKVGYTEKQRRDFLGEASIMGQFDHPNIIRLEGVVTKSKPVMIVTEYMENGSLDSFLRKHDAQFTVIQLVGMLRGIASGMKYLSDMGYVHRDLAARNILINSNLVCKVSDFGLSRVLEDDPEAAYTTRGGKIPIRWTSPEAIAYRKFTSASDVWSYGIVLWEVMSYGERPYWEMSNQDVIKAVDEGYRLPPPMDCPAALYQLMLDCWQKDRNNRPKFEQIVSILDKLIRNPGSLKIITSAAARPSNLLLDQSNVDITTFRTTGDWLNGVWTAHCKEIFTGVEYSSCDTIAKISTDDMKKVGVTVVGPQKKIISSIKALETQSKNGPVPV

[2] = target: Ephrin type-A receptor 4 (Homo sapiens) (UniProt P54764); settings: at 1 µM
[3] = target: Ephrin type-A receptor 4 (Homo sapiens) (UniProt P54764); settings: at 10 µM
[4] = target: Ephrin type-A receptor 5 (Homo sapiens) (UniProt P54756); settings: at 1 µM
[5] = target: Ephrin type-A receptor 5 (Homo sapiens) (UniProt P54756); settings: at 10 µM
[6] = target: Ephrin type-A receptor 7 (Homo sapiens) (UniProt Q15375); settings: at 1 µM
[7] = target: Ephrin type-A receptor 7 (Homo sapiens) (UniProt Q15375); settings: at 10 µM
[8] = target: T2, Ephrin type-B receptor 1 (Homo sapiens) (UniProt P54762); settings: at 1 µM
T2 sequence (whole entry): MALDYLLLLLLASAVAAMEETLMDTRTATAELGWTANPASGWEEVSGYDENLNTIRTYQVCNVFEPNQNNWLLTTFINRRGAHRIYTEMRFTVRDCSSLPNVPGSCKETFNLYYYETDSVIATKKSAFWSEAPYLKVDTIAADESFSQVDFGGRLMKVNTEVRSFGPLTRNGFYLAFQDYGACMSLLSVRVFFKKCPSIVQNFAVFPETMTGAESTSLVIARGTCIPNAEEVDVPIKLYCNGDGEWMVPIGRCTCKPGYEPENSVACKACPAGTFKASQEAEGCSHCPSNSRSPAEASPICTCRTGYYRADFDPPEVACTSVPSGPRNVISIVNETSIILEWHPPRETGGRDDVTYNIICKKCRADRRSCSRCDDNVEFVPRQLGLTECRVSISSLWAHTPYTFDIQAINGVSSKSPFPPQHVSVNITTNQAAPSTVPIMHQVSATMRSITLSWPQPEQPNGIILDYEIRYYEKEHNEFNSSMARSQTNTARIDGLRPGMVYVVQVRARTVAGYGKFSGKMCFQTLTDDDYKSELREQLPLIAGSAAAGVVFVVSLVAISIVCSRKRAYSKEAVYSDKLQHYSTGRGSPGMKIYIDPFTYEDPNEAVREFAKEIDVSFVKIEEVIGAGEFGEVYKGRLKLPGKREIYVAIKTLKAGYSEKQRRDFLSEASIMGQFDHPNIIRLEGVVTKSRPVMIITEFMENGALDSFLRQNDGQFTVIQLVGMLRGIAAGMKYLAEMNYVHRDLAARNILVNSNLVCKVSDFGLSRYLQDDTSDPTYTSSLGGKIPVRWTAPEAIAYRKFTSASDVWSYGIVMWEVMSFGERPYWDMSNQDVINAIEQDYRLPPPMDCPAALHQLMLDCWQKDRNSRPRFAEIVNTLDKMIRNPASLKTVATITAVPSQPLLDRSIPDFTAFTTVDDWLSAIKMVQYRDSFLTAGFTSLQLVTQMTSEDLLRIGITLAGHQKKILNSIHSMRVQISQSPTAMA

[9] = target: T2, Ephrin type-B receptor 1 (Homo sapiens); settings: at 10 µM
[10] = target: T3, Ephrin type-B receptor 2 (Homo sapiens) (UniProt P29323); settings: at 1 µM
T3 sequence (whole entry): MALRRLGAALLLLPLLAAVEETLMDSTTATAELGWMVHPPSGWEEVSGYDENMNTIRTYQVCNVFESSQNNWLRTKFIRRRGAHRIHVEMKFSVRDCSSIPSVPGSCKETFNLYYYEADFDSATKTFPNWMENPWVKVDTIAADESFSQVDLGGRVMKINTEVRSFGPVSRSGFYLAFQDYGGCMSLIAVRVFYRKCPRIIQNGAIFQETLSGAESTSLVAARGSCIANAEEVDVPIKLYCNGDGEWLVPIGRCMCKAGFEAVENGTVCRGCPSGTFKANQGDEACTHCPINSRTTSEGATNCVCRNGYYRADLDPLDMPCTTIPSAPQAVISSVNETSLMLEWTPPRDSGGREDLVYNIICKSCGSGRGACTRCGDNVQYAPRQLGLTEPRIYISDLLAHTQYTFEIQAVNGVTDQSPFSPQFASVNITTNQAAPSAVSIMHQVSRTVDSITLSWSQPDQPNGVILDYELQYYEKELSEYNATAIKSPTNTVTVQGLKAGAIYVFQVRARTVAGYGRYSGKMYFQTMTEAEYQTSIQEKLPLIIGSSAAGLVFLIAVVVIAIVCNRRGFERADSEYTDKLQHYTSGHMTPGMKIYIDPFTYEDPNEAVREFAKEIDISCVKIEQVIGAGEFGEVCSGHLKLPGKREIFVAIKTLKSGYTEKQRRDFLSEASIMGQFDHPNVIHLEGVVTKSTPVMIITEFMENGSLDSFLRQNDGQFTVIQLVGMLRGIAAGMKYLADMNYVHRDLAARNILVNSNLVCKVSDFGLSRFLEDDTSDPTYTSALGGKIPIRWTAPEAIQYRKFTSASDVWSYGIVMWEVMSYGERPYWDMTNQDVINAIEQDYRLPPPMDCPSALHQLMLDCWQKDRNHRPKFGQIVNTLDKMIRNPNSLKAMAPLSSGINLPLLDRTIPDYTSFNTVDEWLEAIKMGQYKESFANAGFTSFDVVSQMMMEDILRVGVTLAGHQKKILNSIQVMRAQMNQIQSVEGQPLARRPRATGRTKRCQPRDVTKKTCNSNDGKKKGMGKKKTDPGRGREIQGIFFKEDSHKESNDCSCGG

[11] = target: T3, Ephrin type-B receptor 2 (Homo sapiens); settings: at 10 µM
[12] = target: T4, Ephrin type-B receptor 3 (Homo sapiens) (UniProt P54753); settings: at 1 µM
T4 sequence (whole entry): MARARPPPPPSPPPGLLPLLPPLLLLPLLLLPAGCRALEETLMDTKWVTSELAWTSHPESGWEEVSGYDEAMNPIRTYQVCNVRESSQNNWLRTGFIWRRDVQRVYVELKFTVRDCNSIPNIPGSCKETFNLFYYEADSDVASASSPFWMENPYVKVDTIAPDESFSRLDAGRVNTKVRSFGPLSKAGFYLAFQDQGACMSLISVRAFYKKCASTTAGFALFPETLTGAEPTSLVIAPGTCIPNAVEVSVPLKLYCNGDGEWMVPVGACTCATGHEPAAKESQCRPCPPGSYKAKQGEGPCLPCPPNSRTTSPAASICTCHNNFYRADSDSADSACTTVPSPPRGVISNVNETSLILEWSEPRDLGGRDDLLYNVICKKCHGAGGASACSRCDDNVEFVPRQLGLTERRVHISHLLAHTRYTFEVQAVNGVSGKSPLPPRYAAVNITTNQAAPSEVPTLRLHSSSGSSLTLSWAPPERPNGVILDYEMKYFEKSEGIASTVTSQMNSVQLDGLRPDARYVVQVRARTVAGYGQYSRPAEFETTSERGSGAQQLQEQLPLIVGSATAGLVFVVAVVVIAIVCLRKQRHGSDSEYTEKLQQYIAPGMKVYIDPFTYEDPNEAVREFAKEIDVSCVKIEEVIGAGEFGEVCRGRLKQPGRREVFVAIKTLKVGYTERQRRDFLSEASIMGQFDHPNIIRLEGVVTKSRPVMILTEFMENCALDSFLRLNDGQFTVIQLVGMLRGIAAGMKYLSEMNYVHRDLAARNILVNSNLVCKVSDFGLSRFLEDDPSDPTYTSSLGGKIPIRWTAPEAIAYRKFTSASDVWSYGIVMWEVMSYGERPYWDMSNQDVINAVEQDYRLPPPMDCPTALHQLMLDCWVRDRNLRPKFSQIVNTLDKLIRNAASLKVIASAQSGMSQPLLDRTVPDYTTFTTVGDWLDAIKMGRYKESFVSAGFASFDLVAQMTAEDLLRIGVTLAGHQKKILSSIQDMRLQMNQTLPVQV

[13] = target: T4, Ephrin type-B receptor 3 (Homo sapiens); settings: at 10 µM
[14] = target: T5, Ephrin type-B receptor 4 (Homo sapiens) (UniProt P54760); settings: at 1 µM
T5 sequence (whole entry): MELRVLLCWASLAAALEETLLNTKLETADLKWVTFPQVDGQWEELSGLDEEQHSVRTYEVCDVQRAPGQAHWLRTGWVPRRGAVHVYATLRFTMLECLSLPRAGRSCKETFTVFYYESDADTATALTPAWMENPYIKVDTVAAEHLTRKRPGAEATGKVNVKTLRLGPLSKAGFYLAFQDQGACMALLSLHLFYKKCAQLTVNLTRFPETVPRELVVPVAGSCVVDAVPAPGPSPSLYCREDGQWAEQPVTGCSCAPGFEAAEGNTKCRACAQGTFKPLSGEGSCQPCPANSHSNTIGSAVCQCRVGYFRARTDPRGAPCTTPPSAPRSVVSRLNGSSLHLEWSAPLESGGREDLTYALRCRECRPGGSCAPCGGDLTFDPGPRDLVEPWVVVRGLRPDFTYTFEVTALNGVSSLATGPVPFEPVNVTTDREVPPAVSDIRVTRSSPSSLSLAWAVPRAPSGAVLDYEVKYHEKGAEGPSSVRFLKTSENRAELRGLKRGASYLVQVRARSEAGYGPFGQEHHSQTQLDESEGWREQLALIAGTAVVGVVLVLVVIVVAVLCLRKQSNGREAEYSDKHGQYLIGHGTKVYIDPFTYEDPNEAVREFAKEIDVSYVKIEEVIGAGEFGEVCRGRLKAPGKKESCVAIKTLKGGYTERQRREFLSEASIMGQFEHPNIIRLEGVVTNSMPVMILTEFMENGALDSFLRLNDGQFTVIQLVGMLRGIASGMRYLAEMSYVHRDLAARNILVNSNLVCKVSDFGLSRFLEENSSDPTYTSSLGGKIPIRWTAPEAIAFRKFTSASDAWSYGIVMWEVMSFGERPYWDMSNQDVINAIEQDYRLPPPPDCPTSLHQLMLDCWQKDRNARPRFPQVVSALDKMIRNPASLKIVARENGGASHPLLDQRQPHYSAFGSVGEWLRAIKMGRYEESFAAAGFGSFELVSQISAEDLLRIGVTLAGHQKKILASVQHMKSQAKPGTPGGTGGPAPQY

[15] = target: T5, Ephrin type-B receptor 4 (Homo sapiens); settings: at 10 µM
[16] = target: Receptor tyrosine-protein kinase erbB-4 (Homo sapiens) (UniProt Q15303); settings: at 1 µM
[17] = target: Receptor tyrosine-protein kinase erbB-4 (Homo sapiens) (UniProt Q15303); settings: at 10 µM
[18] = target: Focal adhesion kinase 1 (Homo sapiens) (UniProt Q05397); settings: at 1 µM

Sequence of Ephrin type-A receptor 7 (Homo sapiens) (Q15375 28-998 limits assumed): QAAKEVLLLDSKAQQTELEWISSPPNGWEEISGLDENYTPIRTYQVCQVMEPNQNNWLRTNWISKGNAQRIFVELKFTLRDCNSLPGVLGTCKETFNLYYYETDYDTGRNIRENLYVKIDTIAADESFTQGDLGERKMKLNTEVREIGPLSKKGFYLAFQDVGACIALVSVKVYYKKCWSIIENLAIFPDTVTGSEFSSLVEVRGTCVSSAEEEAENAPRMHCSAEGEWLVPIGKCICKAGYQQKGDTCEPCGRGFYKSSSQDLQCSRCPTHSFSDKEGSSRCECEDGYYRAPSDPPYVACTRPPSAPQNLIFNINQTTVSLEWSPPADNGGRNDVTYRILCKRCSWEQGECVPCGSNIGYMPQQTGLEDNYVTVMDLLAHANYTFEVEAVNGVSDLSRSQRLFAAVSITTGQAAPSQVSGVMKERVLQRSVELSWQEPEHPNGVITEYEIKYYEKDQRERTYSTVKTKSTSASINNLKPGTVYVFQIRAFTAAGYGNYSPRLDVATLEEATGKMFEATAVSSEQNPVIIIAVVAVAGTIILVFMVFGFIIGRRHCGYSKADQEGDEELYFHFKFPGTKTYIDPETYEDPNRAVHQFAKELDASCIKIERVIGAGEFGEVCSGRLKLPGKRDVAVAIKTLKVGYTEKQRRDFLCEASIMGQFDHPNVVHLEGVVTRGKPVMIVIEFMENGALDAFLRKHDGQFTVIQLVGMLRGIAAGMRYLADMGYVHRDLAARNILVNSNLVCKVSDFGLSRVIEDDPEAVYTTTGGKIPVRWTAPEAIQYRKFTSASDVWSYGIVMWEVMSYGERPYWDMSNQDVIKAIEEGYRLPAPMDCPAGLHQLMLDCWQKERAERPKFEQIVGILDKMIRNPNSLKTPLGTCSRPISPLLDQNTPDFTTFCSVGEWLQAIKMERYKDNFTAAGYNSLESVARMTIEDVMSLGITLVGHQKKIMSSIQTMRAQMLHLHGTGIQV
Sequence of Ephrin type-A receptor 4 (Homo sapiens) (P54764 whole entry): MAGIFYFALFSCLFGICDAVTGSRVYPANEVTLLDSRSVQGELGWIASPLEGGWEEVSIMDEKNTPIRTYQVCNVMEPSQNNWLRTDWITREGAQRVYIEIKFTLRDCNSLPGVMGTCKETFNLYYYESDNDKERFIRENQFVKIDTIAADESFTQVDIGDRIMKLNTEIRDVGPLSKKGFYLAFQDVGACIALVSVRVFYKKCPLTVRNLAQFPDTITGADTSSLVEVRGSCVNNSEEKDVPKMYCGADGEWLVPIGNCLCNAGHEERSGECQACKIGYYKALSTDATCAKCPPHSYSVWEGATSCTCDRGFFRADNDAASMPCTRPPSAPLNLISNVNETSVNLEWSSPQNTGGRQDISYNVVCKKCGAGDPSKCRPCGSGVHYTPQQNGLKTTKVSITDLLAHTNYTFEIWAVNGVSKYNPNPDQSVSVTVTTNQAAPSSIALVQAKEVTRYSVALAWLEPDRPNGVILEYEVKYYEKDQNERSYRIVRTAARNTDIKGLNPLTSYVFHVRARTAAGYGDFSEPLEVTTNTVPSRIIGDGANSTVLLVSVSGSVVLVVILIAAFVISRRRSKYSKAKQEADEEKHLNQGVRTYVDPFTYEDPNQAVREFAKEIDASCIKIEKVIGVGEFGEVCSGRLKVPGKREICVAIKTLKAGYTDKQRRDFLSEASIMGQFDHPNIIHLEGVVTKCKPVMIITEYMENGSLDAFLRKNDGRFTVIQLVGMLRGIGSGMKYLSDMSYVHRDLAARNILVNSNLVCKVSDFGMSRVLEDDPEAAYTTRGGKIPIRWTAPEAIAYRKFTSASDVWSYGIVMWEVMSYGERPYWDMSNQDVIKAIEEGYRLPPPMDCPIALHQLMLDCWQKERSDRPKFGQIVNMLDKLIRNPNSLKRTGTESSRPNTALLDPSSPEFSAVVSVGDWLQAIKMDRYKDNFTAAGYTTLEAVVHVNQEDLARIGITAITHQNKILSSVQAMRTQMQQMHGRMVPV
Sequence of Ephrin type-A receptor 5 (Homo sapiens) (P54756 whole entry): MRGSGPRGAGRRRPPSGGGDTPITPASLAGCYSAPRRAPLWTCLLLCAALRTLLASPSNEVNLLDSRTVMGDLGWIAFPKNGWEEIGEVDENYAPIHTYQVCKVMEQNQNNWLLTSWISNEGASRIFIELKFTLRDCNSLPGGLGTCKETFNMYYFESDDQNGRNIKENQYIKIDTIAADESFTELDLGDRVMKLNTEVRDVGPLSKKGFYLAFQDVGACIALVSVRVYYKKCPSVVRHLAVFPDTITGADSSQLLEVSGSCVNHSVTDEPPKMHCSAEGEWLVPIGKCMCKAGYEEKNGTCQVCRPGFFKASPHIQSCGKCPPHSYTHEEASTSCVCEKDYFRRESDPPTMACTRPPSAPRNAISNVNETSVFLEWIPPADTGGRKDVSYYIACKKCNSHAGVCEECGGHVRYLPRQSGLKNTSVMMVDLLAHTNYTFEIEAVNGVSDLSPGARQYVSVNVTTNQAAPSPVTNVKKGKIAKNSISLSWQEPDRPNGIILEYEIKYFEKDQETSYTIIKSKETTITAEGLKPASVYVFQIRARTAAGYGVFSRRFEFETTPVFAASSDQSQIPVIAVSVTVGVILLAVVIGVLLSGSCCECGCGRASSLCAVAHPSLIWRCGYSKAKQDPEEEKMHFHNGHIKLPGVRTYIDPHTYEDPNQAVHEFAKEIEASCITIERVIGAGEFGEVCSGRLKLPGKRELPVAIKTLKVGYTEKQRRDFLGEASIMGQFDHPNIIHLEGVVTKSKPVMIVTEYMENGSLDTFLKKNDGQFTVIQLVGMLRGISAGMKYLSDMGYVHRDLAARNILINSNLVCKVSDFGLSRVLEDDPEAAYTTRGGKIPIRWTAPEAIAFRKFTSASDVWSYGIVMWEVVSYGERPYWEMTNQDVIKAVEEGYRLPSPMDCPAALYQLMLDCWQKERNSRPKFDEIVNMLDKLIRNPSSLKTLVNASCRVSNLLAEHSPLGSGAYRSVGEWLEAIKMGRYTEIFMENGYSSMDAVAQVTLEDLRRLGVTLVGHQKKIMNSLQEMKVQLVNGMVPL
Sequence of Receptor tyrosine-protein kinase erbB-4 (Homo sapiens) (Q15303 whole entry): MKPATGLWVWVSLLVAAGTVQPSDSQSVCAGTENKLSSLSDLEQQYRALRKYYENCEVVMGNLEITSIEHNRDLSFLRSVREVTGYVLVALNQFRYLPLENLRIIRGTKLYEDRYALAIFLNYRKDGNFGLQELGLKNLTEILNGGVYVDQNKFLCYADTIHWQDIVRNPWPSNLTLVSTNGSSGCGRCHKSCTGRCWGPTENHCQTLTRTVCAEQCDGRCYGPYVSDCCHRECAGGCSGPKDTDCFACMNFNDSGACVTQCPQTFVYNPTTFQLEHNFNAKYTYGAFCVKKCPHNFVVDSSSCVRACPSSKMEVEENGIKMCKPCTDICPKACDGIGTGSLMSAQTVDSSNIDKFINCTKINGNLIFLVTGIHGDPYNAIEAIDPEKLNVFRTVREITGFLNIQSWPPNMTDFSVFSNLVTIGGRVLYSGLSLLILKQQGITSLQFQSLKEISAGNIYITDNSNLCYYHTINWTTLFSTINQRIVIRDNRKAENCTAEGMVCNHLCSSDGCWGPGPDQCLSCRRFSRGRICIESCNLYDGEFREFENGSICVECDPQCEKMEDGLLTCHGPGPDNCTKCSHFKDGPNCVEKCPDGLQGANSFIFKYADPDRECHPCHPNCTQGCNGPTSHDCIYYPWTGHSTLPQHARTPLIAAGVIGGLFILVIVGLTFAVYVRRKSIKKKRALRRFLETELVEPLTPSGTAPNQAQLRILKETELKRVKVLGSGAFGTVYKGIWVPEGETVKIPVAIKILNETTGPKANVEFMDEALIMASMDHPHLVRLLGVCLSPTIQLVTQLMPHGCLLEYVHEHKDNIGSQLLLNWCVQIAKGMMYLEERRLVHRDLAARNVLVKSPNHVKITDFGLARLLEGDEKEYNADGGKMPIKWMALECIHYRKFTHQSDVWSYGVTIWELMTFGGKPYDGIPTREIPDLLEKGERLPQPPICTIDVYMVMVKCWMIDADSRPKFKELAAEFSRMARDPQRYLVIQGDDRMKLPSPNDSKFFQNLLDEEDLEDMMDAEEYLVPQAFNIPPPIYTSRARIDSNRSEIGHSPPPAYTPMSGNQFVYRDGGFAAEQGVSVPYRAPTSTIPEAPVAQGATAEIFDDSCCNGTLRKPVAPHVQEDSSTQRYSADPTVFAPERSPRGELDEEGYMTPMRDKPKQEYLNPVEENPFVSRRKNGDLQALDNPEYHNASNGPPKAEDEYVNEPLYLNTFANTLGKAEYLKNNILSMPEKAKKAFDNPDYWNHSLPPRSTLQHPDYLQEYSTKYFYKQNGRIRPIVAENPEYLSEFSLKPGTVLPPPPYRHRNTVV

## CCCCc1c(-c2ccc(OC)cc2)[nH]c2nccnc12
[1]
  residual activity: 49%
[2]
  residual activity: 108%
[3]
  residual activity: 105%
[4]
  residual activity: 100%
[5]
  residual activity: 83%
[6]
  residual activity: 77%
[7]
  residual activity: 73%
[8]
  residual activity: 61%
[9]
  residual activity: 61%
[10]
  residual activity: 101%
[11]
  residual activity: 89%
[12]
  residual activity: 121% (inactive)
[13]
  residual activity: 109%
[14]
  residual activity: 78%
[15]
  residual activity: 81%
[16]
  residual activity: 120%
[17]
  residual activity: 102%
[18]
  residual activity: 67%
